The source made the active and inactive calls. The calls were made as follows: active = hit-call score of the fitted dose curve at least 0.9, where 1 is the maximum; inactive = score below 0.9.
Assays:
Settings in all cases: mRNA level, 48 h; actives raise or lower the signal
[1] = read-out: DNA damage-inducible transcript 3 (DDIT3), DDIT3 (gene 1649); assay: LTEA_HepaRG_DDIT3: Life Technologies and Expression Analysis (LTEA) Assay for DNA damage-inducible transcript 3 (DDIT3) using HepaRG (AID 2283488)
Summary of the method: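 qRT-PCR readout (Fluidigm TaqMan), housekeeping-normalized to ACTB, GAPDH, POLR2A. HepaRG cells, 48 h exposure, 8-point half-log series from 100 uM in 0.5% DMSO, duplicates. Gain or loss of signal fitted against DMSO baseline.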

[2] = read-out: Pro-epidermal growth factor (Homo sapiens) (UniProt P01133); assay: LTEA_HepaRG_EGF: Life Technologies and Expression Analysis (LTEA) Assay for Epidermal growth factor (EGF) using HepaRG (AID 2283489)
Summary of the method: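 HepaRG, 48 h dosing, 100 uM top, half-log x8, 0.5% DMSO. Readout: TaqMan qRT-PCR (Fluidigm array), housekeeping-normalized. Gain or loss of signal fit vs DMSO.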

[3] = read-out: Early growth response protein 1 (EGR1) transcription factor, EGR1 (gene 1958); assay: LTEA_HepaRG_EGR1: Life Technologies and Expression Analysis (LTEA) Assay for Early growth response protein 1 (EGR1) transcription factor using HepaRG (AID 2283490)
Summary of the method: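 EGR1 transcript levels quantified by qRT-PCR (Fluidigm arrays) against three housekeeping genes after 48 h chemical exposure of HepaRG cells. Eight-point half-log series topping at 100 uM, 0.5% DMSO vehicle, analyzed for gain or loss.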

[4] = read-out: Ezrin (EZR), EZR (gene 7430); assay: LTEA_HepaRG_EZR: Life Technologies and Expression Analysis (LTEA) Assay for Ezrin (EZR) using HepaRG (AID 2283491)
Summary of the method: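 Gain or loss of EZR mRNA is scored relative to 0.5% DMSO in human HepaRG cultures treated 48 h with test chemicals in duplicate, eight half-log concentrations from 100 uM.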

[5] = read-out: Cytochrome P450 3A7 (Homo sapiens) (UniProt P24462); assay: LTEA_HepaRG_CYP3A7: Life Technologies and Expression Analysis (LTEA) Assay for CYP3A7 using HepaRG (AID 2283492)
Summary of the method: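 Human HepaRG liver cells, 48 h post-plating, switched to serum-free induction medium and exposed in duplicate for 48 h. Dosing: 100 uM top, half-log dilutions, 8 points, 0.5% DMSO vehicle. Read-out: CYP3A7 mRNA, gain or loss fitted against DMSO baseline.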

CYP3A5 (gene 1577) = assay: LTEA_HepaRG_CYP3A5: Life Technologies and Expression Analysis (LTEA) Assay for CYP3A5 using HepaRG (AID 2283493)
Summary of the method: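 qRT-PCR read-out: CYP3A5 transcript in HepaRG lysates, housekeeping-normalized (ACTB/GAPDH/POLR2A), fitted bidirectionally against 0.5% DMSO baseline. Exposure 48 h, eight half-log concentrations up to 100 uM, duplicates.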

[6] = read-out: Fatty Acid-Binding Protein 1 (FABP1), FABP1 (gene 2168); assay: LTEA_HepaRG_FABP1: Life Technologies and Expression Analysis (LTEA) Assay for Fatty Acid-Binding Protein 1 (FABP1) using HepaRG (AID 2283494)
Summary of the method: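 FABP1 expression by TaqMan qRT-PCR, normalised to three housekeeping genes, in HepaRG cells after 48 h chemical treatment. Eight-point half-log series topping at 100 uM in 0.5% DMSO, duplicates; gain or loss fitted relative to vehicle.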

[7] = read-out: Cytochrome P450 4A22 (Homo sapiens) (UniProt Q5TCH4); assay: LTEA_HepaRG_CYP4A22: Life Technologies and Expression Analysis (LTEA) Assay for Cytochrome P450 4A22 (CYP4A22) using HepaRG (AID 2283495)
Summary of the method: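 Readout is CYP4A22 transcript induction or loss, quantified by qRT-PCR and normalized to ACTB, GAPDH and POLR2A. Human HepaRG cells receive test chemicals for 48 h at eight half-log concentrations from 100 uM in 0.5% DMSO.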

[8] = read-out: Cytochrome P450 7A1 (Homo sapiens) (UniProt P22680); assay: LTEA_HepaRG_CYP7A1: Life Technologies and Expression Analysis (LTEA) Assay for Cytochrome P450 7A1 (CYP7A1) using HepaRG (AID 2283496)
Summary of the method: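 Using 0.5% DMSO as vehicle and baseline, chemicals were tested in duplicate over an 8-point range from 100 uM on HepaRG cells for 48 h; qRT-PCR signals were normalised to ACTB, GAPDH and POLR2A.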

[9] = read-out: Glutathione S-Transferase (GSTA2), GSTA2 (gene 2939); assay: LTEA_HepaRG_GSTA2: Life Technologies and Expression Analysis (LTEA) Assay for Glutathione S-Transferase (GSTA2) using HepaRG (AID 2283497)
Summary of the method: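 GSTA2 transcript levels came from Fluidigm TaqMan qRT-PCR normalized to three housekeeping genes, fitted in both directions against DMSO. HepaRG cultures received chemicals for 48 h in serum-free induction medium (0.5% DMSO), 8 half-log concentrations up to 100 uM, duplicate.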

Measured: outcome

Cytochrome P450 3A7 (Homo sapiens), sequence (P24462 whole entry, looked up): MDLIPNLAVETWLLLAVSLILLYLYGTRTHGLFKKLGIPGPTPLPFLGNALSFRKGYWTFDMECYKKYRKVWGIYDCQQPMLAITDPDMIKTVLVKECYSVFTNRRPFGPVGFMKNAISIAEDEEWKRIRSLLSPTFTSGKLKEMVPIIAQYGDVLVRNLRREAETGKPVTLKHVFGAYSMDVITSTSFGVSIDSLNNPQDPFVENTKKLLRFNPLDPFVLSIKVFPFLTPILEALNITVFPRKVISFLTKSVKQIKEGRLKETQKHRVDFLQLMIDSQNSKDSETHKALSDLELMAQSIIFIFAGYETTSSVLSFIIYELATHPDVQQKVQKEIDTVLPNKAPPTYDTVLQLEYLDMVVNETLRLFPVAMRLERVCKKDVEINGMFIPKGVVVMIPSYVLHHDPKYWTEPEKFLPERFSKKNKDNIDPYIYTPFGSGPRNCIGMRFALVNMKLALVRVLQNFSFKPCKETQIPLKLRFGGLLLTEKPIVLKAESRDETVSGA

CS(=O)(=O)OCCCCOS(C)(=O)=O
inactive: all assays above

Source: PubChem BioAssay (EPA / NIEHS)
